In PubChem BioAssay (NCATS):
Results filed as inconclusive are left out. Calls of active or inactive are those of the source. Calls follow the shape of the dose curve; as a rule, active = well fitted curve in the direction sought with a large enough effect; inconclusive = small, poorly fitted or top-dose-only effect, or another doubt; inactive = no such curve, though single readings can be large; an effect the other way counts as inactive or inconclusive.

Tests used:
[1] = qHTS of pediatric cancer cell lines to identify multiple opportunities for drug repurposing: Primary screen for DAOY cells (AID 1347090); also: nearly all actives have a fitted effect of over 55% in size;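 as to activity change, negative = cytotoxic: series mostly up to about 46 µM; plate controls were DMSO for no effect and bortezomib for full effect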
How it was run: (§1)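 Eight- or eleven-point concentration series, 48 h treatment at 37 degrees C in growth media; readout CellTiter-Glo luminescence. Potency and efficacy were taken from the concentration-response curves.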

[2] = qHTS of pediatric cancer cell lines to identify multiple opportunities for drug repurposing: Primary screen for SJ-GBM2 cells (AID 1347091);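 as to activity change, negative = cytotoxic: plate controls were DMSO neutral control for no effect and bortezomib for full effect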
How it was run: as §1

[3] = qHTS of pediatric cancer cell lines to identify multiple opportunities for drug repurposing: Primary screen for A673 cells (AID 1347092); also: nearly all actives have a fitted effect of over 45% in size; as to activity change, negative = cytotoxic: % is scaled to controls: 0 for no effect and ±100 for the full control effect
How it was run: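 A673 cells (500-1,000 cells/well) were treated 48 hours at 37 degrees C with compounds at 11-point (0.78 nM to 46 µM) or 8-point (0.59 nM to 46 µM) dilutions. Viability read by CellTiter-Glo luminescence; concentration-response curves fitted.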

[4] = qHTS of pediatric cancer cell lines to identify multiple opportunities for drug repurposing: Primary screen for SK-N-MC cells (AID 1347093);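 as to activity change, negative = cytotoxic: series mostly up to about 46 µM; plate controls were DMSO neutral control for no effect and bortezomib for full effect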
How it was run: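 Metabolically active cells were quantified by ATP-dependent luminescence (CellTiter-Glo, 15 min at room temperature) following 48 h treatment. Cells had been plated at 500-1,000 per well and settled for 5 h beforehand.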

[5] = qHTS of pediatric cancer cell lines to identify multiple opportunities for drug repurposing: Primary screen for BT-37 cells (AID 1347094);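 as to activity change, negative = cytotoxic: series mostly up to about 57 µM; plate controls were DMSO for no effect and bortezomib for full effect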
How it was run: (§2)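 Luminescence from CellTiter-Glo served as readout of metabolically active cells after 48 h compound exposure. Titrations: MIPE 11-point, from 0.78 nM; NPC 8-point, from 0.59 nM (final). Concentration-response curves came straight from the primary screen.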

[6] = qHTS of pediatric cancer cell lines to identify multiple opportunities for drug repurposing: Primary screen for NB-EBc1 cells (AID 1347095);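 as to activity change, negative = cytotoxic: plate controls were DMSO neutral control for no effect and bortezomib for full effect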
How it was run: as §2

[7] = qHTS of pediatric cancer cell lines to identify multiple opportunities for drug repurposing: Primary screen for U-2 OS cells (AID 1347096); also: nearly all actives have a fitted effect of over 50% in size;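 as to activity change, negative = cytotoxic: plate controls were DMSO wells for no effect and bortezomib positive control wells for full effect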
How it was run: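 Cells (500-1,000/well) in growth media were settled 5 h at 37 degrees C, then given compounds for 48 h. Viability was read as CellTiter-Glo luminescence. Primary runs used MIPE at 11 points (0.78 nM-46 µM) and NPC at 8 points (0.59 nM-46 µM); follow-ups used 11 points.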

[8] = qHTS of pediatric cancer cell lines to identify multiple opportunities for drug repurposing: Primary screen for Saos-2 cells (AID 1347097); also: nearly all actives have a fitted effect of over 40% in size; as to activity change, negative = cytotoxic: % is scaled to controls: 0 for no effect and ±100 for the full control effect
How it was run: as §2

[9] = qHTS of pediatric cancer cell lines to identify multiple opportunities for drug repurposing: Primary screen for SK-N-SH cells (AID 1347098); also: nearly all actives have a fitted effect of over 65% in size;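 as to activity change, negative = cytotoxic: DMSO served as neutral control and bortezomib at 2.3 µM as positive control; % is scaled to controls: 0 for no effect and ±100 for the full control effect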
How it was run: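 Cells (500-1,000/well) rested 5 h, then received compounds for 48 h; metabolically active cells were measured by CellTiter-Glo luminescence. Final concentrations spanned up to 46 µM (MIPE, 11-point) or 0.59 nM-46 µM (NPC, 8-point) in primary screens, 11-point in follow-ups.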

[10] = qHTS of pediatric cancer cell lines to identify multiple opportunities for drug repurposing: Primary screen for NB1643 cells (AID 1347099); also: nearly all actives have a fitted effect of over 50% in size;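 as to activity change, negative = cytotoxic: plate controls were DMSO neutral control for no effect and bortezomib positive control for full effect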
How it was run: as §2
Potency is read from the fitted curve at half-maximal effect.

C[C@]12CCC3=C4CCC(=O)C=C4CC[C@@H]3[C@H]1CC[C@@]2(O)CC#N
inactive: Potency [1] | Potency [2] | Potency [3] | Potency [4] | Potency [5] | Potency [6] | Potency [7] | Potency [8] | Potency [9] | Potency [10]

CN[C@H]1[C@@H](O[C@@H]2[C@H](O[C@@H]3[C@@H](O)[C@@H](O)[C@@H](N=C(N)N)[C@@H](O)[C@@H]3N=C(N)N)O[C@H](C)[C@@]2(O)C=O)O[C@@H](CO)[C@@H](O)[C@H]1O
inactive: activity change, negative = cytotoxic [1] 1.78% [at 9.22 µM] | activity change, negative = cytotoxic [2] 13.3% [at 9.22 µM] | activity change, negative = cytotoxic [3] -1.15% [at 9.22 µM] | activity change, negative = cytotoxic [4] -4.87% [at 9.22 µM] | activity change, negative = cytotoxic [5] 3.99% [at 11.5 µM] | activity change, negative = cytotoxic [6] 7.3% [at 9.22 µM] | activity change, negative = cytotoxic [7] 13% [at 9.22 µM] | activity change, negative = cytotoxic [9] 18.9% [at 11.4 µM] | activity change, negative = cytotoxic [10] 3.56% [at 9.22 µM]

CC[C@H](NC(=O)[C@H](C)NC)C(=O)N1C[C@@H](O)C[C@H]1Cc1c(-c2[nH]c3cc(F)ccc3c2C[C@H]2C[C@H](O)CN2C(=O)[C@H](CC)NC(=O)[C@H](C)NC)[nH]c2cc(F)ccc12
inactive: Potency [7]
active: Potency [1] 2350 nM | Potency [2] 46.9 nM | Potency [3] 11.8 nM | Potency [4] 1180 nM | Potency [5] 217 nM | Potency [6] 418 nM | Potency [8] 372 nM

COc1ccc(-c2ccc3ncc4c(c3c2)n(-c2ccc(N3CCNCC3)c(C(F)(F)F)c2)c(=O)n4C)cn1
active: Potency [1] 590 nM | Potency [2] 13.2 nM | Potency [3] 372 nM | Potency [4] 3.7 nM | Potency [5] 30.6 nM | Potency [6] 14.8 nM | Potency [7] 7430 nM | Potency [8] 418 nM | Potency [9] 85.7 nM | Potency [10] 264 nM

CCOC(=O)N1CCN([N+]([O-])=NOc2cc(ON=[N+]([O-])N3CCN(C(=O)OCC)CC3)c([N+](=O)[O-])cc2[N+](=O)[O-])CC1
inactive: Potency [1] | Potency [3] | Potency [4] | Potency [5] | Potency [7] | Potency [8] | Potency [9] | Potency [10]
active: Potency [2] 14800 nM | Potency [6] 5900 nM

OC[C@H]1O[C@@H](O[C@H]2[C@@H](O)[C@@](O)(CO)O[C@@H]2CO)[C@H](O)[C@@H](O)[C@@H]1O
inactive: Potency [1] | Potency [2] | Potency [3] | Potency [4] | Potency [5] | Potency [6] | Potency [7] | Potency [8] | Potency [9] | Potency [10]

CCCCC(F)(F)[C@@]1(O)CC[C@H]2[C@H](CC(=O)[C@@H]2CCCCCCC(=O)O)O1
inactive: Potency [1] | Potency [2] | Potency [3] | Potency [4] | Potency [5] | Potency [6] | Potency [7] | Potency [8] | Potency [9] | Potency [10]

CN[C@@H]1[C@@H](O)[C@@H](O[C@@H]2[C@@H](O)[C@H](O[C@H]3O[C@H](CN)[C@@H](O)[C@H](O)[C@@H]3O)[C@@H](N)C[C@@H]2NC(=O)[C@@H](O)CN)OC[C@]1(C)O
inactive: Potency [1] | Potency [2] | Potency [3] | Potency [4] | Potency [5] | Potency [6] | Potency [7] | Potency [8] | Potency [10]

CN1CC(=O)N2C(Cc3c([nH]c4ccccc34)[C@H]2c2ccc3c(c2)OCO3)C1=O (stereo partly drawn)
inactive: Potency [1] | Potency [2] | Potency [3] | Potency [4] | Potency [5] | Potency [6] | Potency [7]

NS(=O)(=O)c1cc(Cl)c(Cl)c(S(N)(=O)=O)c1
inactive: Potency [1] | Potency [2] | Potency [3] | Potency [4] | Potency [5] | Potency [6] | Potency [7] | Potency [8] | Potency [9]

O=C(O)C1=CC(O)C(O)[C@H](O)C1 (stereo partly drawn)
inactive: Potency [1] | Potency [2] | Potency [3] | Potency [4] | Potency [5] | Potency [6] | Potency [7] | Potency [8] | Potency [9]

CC1(C)OC2CC3C4CC(F)C5=CC(=O)C=CC5(C)C4C(O)CC3(C)[C@]2(C(=O)CO)O1 (stereo partly drawn)
inactive: Potency [1] | Potency [2] | Potency [3] | Potency [4] | Potency [5] | Potency [6] | Potency [7] | Potency [8] | Potency [9] | Potency [10]

CC[C@H](C)C(=O)O[C@H]1C[C@H](O)C=C2C=C[C@H](C)[C@H](CC[C@@H](O)C[C@@H](O)CC(=O)O)[C@H]21
inactive: Potency [1] | Potency [2] | Potency [3] | Potency [4] | Potency [5] | Potency [6] | Potency [7] | Potency [9]

N#Cc1c(N(CC(=O)O)CC(=O)O)sc(C(=O)O)c1CC(=O)O
inactive: Potency [1] | Potency [2] | Potency [3] | Potency [4] | Potency [5] | Potency [6] | Potency [7] | Potency [8] | Potency [9] | Potency [10]

COC(=O)N1CCN(Cc2cccc(NC(=O)Nc3ccc(C)nc3)c2F)CC1
inactive: Potency [1] | Potency [2] | Potency [3] | Potency [4] | Potency [5] | Potency [6] | Potency [7] | Potency [8] | Potency [9]
